Results published in PubChem BioAssay (Tox21).
Records with an inconclusive call do not appear. Entries that show only a call come without a potency. Calls of active or inactive are those of the source. Calls come from the whole dose curve; as a rule, active = well fitted cell-killing curve with a large enough effect in the repeat runs; inconclusive = weak or mixed curves, or effect the other way; inactive = no such curve, though single readings can be large or run the other way.

Assay: qHTS assay to identify small molecule antagonists of the peroxisome proliferator-activated receptor gamma (PPARg) signaling pathway - cell viability counter screen (AID 743194); note: nearly all actives have a fitted effect of over 55% in size
Conditions: PPARg-bla HEK293H viability, CellTiter-Glo luminescence, 17 h; Potency: co-treated with 50 nM rosiglitazone; series mostly up to 62.6 µM
Text: U.S. Tox21 Program National Center for Advancing Translational Sciences [NCATS] NIH Chemical Genomics Center [NCGC] U.S. Environmental Protection Agency [EPA] National Institutes of Environmental Health Sciences [NIEHS] National Toxicology Program [NTP] U.S. Food and Drug Administration [FDA] Tox21 Assay Overview: The peroxisome proliferator-activated receptors (PPARs) are lipid-activated transcription factors of the nuclear receptor superfamily with three distinct subtypes namely PPAR alpha, PPAR delta (also called PPAR beta) and PPAR gamma (PPARg). All these subtypes heterodimerize with Retinoid X receptor (RXR) and these heterodimers regulate transcription of various genes. PPAR-gamma receptor (glitazone receptor) is involved in the regulation of glucose and lipid metabolism. To identify the compounds that activate PPAR-gamma signaling, GeneBLAzer PPAR gamma UAS-bla HEK293H cell line (Invitrogen, Carlsbad, CA, USA) containing a beta-lactamase reporter gene under the control of an Upstream Activator Sequence (UAS) was used to screen the Tox21 compound library. The cytotoxicity of the Tox21 compound library against the PPARg-bla cell line was tested in parallel by measuring the cell viability using CellTiter-Glo assay in the same wells.
Tox21 Assay Protocol Summary: PPARg-bla cells were dispensed at 3000 cells/5uL/well in 1536-well black wall/clear bottom plates using a Multidrop Combi (Thermo Fisher Scientific, Waltham, MA) dispenser. After the assay plates were incubated at 37 C and 5% CO2 for 5 h, 23 nL of compounds dissolved in DMSO, positive controls or DMSO only was transferred to the assay plate by a Pintool station (Kalypsys, San Diego, CA), followed by addition of 1ul Rosiglitazone (50 nM, final concentration in the wells). The assay plates were incubated at 37 C for 17 h, and then 1 uL of LiveBLAzerTM B/G FRET substrate was added using a Bioraptr Flying Reagent Dispenser (FRD) workstation (Beckman Coulter, Indianapolis, IN, USA). The assay plates were incubated at room temperature for 1 h and fluorescence intensity was measured by an Envision plate reader (PerkinElmer, Shelton, CT). For cell viability readout that measures cytotoxicity, 4 ul/well of CellTiter-Glo reagent was added into the assay plates using a Flying Reagent Dispenser. After 30 min incubation at room temperature, the luminescence intensity in the plates was measured using a ViewLux plate reader (PerkinElmer).
For `Clc1cc(C(Cl)(Cl)Cl)cnc1Cl`, the Potency was “inactive”. In the case of `Brc1ccc(Oc2ccccc2)cc1`, the Potency was “inactive”. With `ClCC(Br)CBr` (stereo not given) the Potency was “inactive”. In the case of `CCOC(=O)[C@]1(c2ccccc2)Oc2ccccc2[C@@H]1N`, the Potency was “inactive”. With `O=[N+]([O-])C(Br)(CO)CO` the Potency was “inactive”. In the case of `NC(=O)CI`, the Potency was “inactive”. In the case of `Cc1ccc(N)cc1C`, the Potency was “inactive”. In the case of `[O-][Cl+]O`, the Potency was “inactive”. For `O=NN1CCNCC1`, the Potency was “inactive”. For `CC(=O)C(C)(C)C`, the Potency was “inactive”. In the case of `CC(Cl)C(C)Cl` (stereo not given), the Potency was “inactive”. For `II`, the Potency was “inactive”. With `CC(C)N(CCC(C(N)=O)(c1ccccc1)c1ccccn1)C(C)C` (stereo not given) the Potency was “inactive”. For `CC1(C)[C@H](C=C(Cl)Cl)[C@@H]1C(=O)O[C@@H](C#N)c1cccc(Oc2ccccc2)c1`, the Potency was “inactive”. In the case of `COP(=S)(OC)Oc1cc(Cl)c(I)cc1Cl`, the Potency was “inactive”. For `COP(=S)(OC)Oc1ccc([N+](=O)[O-])cc1Cl`, the Potency was “inactive”. For `CCOP(=S)(Oc1ccc([N+](=O)[O-])cc1)c1ccccc1` (stereo not given), the Potency was “inactive”. In the case of `COc1cc(Cl)c(OC)cc1Cl`, the Potency was “inactive”. For `CCn1cc[n+](C)c1`, the Potency was “inactive”. With `CC(C)O.CC(C)O.OCCN(CCO)CCO.OCCN(CCO)CCO.[Ti]` the Potency was “inactive”. In the case of `Clc1cc(Cl)c(Cl)c(Cl)c1`, the Potency was “inactive”. For `CC1Sc2c(C(=O)O)c(=O)c3cc(F)c(N4CCNCC4)cc3n21` (stereo not given), the Potency was “inactive”. With `O=C1CN=C(c2ccccc2)c2cc(Cl)ccc2N1CC1CC1` the Potency was “inactive”. With `COc1nn(C(=O)NS(=O)(=O)c2ccccc2OC(F)(F)F)c(=O)n1C` the Potency was “inactive”. In the case of `CCOc1ccc(C(C)(C)COCc2cccc(Oc3ccccc3)c2)cc1`, the Potency was “inactive”. With `C[C@@H]1CC[C@H]2[C@@H](C)C(=O)O[C@@H]3O[C@@]4(C)CC[C@@H]1[C@]32OO4` the Potency was “inactive”. For `N#CCC#N`, the Potency was “inactive”. In the case of `O=C(O)C(F)(F)C(F)(F)C(F)(F)C(F)(F)C(F)(F)C(F)(F)C(F)(F)C(F)(F)C(F)(F)F`, the Potency was “inactive”. For `COCC(C)N(C(=O)CCl)c1c(C)csc1C` (stereo not given), the Potency was “inactive”. With `O=C(NC(=O)c1c(F)cccc1F)Nc1ccc(OC(F)(F)C(F)OC(F)(F)F)c(Cl)c1` (stereo not given) the Potency was “inactive”. In the case of `N#Cc1ccc(Cl)cc1`, the Potency was “inactive”. For `BrCC(Br)C1CCC(Br)C(Br)C1` (stereo not given), the Potency was “inactive”. With `C=CC(C)=O` the Potency was “inactive”. For `C=CC(=O)OCC(C)O` (stereo not given), the Potency was “inactive”. For `CC(=O)CCC(C)=O`, the Potency was “inactive”. In the case of `CCOP(O)OCC`, the Potency was “inactive”. For `COC(=O)C(C)N(C(=O)Cc1ccccc1)c1c(C)cccc1C` (stereo not given), the Potency was “inactive”. In the case of `CCCN(CC1CC1)c1c([N+](=O)[O-])cc(C(F)(F)F)cc1[N+](=O)[O-]`, the Potency was “inactive”. With `CCCC(=O)Cl` the Potency was “inactive”. With `COc1c(C(C)(C)C)cc([N+](=O)[O-])c(C)c1[N+](=O)[O-]` the Potency was “inactive”.
